ssDAF-12 act: S. stercoralis DAF-12 activation, primary screen; HEK293 ssDAF-12/GRIP1 lit1-tk-luc reporter, luminescence; % of 3 µM dafachronic acid response; activation, % at 6.8 µM; 1% of 370,000 active; AID 652126;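 active = activation above the mean over all tested compounds plus 3 SD, cut at about 0.9% in these data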
DAX1 inh-1: blocks DAX1 repression of SF-1 activated StAR promoter | HEK293T StAR-luciferase reporter, SF-1/DAX-1 repression relief | inhibition, % at 6.8 µM | 1.1% of 370,000 active;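 active = inhibition above the mean over all tested compounds plus 3 SD, cut at about 3.6% in these data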;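 also: higher inhibition means more luminescence from relief of DAX-1 repression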
DAX1 inh-2: inhibits human nuclear receptor DAX1; P51843; HEK293 Gal4-DAX1 luciferase reporter, luminescence; inhibition, % at 6.75 µM; 0.99% of 340,000 active; AID 504766;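 active = inhibition above the mean over all tested compounds plus 3 SD, cut at about 4.2% in these data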;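 also: inhibition shows as a rise in luminescence from relieved DAX1 repression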
Target sequence (P51843 207-470 limits assumed): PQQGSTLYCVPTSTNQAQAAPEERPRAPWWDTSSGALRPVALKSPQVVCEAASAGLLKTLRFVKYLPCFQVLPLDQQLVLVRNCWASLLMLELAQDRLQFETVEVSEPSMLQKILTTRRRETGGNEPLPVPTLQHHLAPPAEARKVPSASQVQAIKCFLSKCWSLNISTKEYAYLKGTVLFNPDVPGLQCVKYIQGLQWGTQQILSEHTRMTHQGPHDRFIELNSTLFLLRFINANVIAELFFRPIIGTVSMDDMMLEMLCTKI
hgDAF-12 ag: hgDAF-12 agonism, primary luciferase screen | 1.8% of 370,000 active | activation, % at 6.8 µM | HEK293 GAL4-hgDAF12 UAS-luciferase reporter, agonist luminescence; normalized to butyrate control | AID 687014;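 active = activation above a cutoff set at the mean of all screened compounds plus 3 SD, cut at about 10% in these data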
hcDAF-12 act: H. contortus DAF-12 activation, primary screen | HEK293 hcDAF-12 lit1-tk-luc reporter, luminescence; 0% DMSO, 100% Δ7-dafachronic acid | AID 652067 | activation, % at 6.8 µM | 1.4% of 370,000 active;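 active = activation above the mean of all tested compounds plus 3 SD, cut at about 5.5% in these data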
A number is an active result; – = inactive; · = no result shown. The list is not random: actives were taken first. Their share in the collection is about 4.1%.

SMILES	ssDAF-12 act	DAX1 inh-1	DAX1 inh-2	hgDAF-12 ag	hcDAF-12 act
CCc1cccc2c(=O)c(C(=O)N3CCCCCC3)c[nH]c12	–	–	–	–	–
CN(Cc1ccccc1F)C(=O)C1CCC(CNS(=O)(=O)c2cccc3cccnc23)CC1 (stereo unspecified)	–	–	·	–	–
O=C(N/N=C/C1CC2CCC1C2)c1c[nH]c2ccccc12 (stereo unspecified)	–	–	–	–	5.7
CN1CCN(C(=S)NCCc2ccccc2)CC1	–	–	–	13	–
CCc1ccc(/C([O-])=C(/C(=S)NCCN2CCOCC2)[n+]2ccccc2)cc1	–	–	–	–	–
O=C(c1cc(-c2ccc(Cl)cc2)on1)N1CCOCC1	–	4.0	–	12.2	–
COc1ccccc1N(CC(N)=O)S(=O)(=O)c1ccc(C)cc1	1.1	–	–	–	–
Cc1n[nH]c(C)c1CCC(=O)N/N=C/c1c(C)[nH]c2ccccc12	–	–	6.2	–	–
CC1(NC(=S)NCCCCCCNC(=S)NC2(C)CCS(=O)(=O)C2)CCS(=O)(=O)C1 (stereo unspecified)	–	–	5.0	–	–
CC1CCC/C(=N\NS(=O)(=O)c2ccccc2)C1 (stereo unspecified)	–	–	–	–	–
COc1ccccc1N1CCN(C(=O)c2ccc3c(c2)nc(C)n3-c2cc(OC)c(OC)c(OC)c2)CC1	–	–	·	–	–
O=C(O)CSc1c[nH]c2ccccc12	–	–	–	–	–
CC1=C(C(=O)Nc2ccccn2)C(c2ccc(Cl)cc2Cl)NC(=S)N1 (stereo unspecified)	–	–	–	–	–
O=C(NCC1(c2ccccc2)CCOCC1)c1ccc(Br)o1	–	–	–	–	–
COC(=O)Cc1ccc(NC(=S)N2CCCC(CO)C2)cc1 (stereo unspecified)	–	–	–	10	–
C=CCn1c(=NC(=O)c2cccc(N3C(=O)CCC3=O)c2)sc2cccc(OC)c21	–	–	4.8	–	–
CC(C)(C)c1nc(SCC(=O)c2ccccc2)c2ccccc2n1	–	–	–	–	–
O=C(Nc1ccccc1C(=O)NC1CCCC1)NC1CCCC1	–	–	5.8	–	–
COCCCNC(=O)C[C@H]1C[C@@]2(C(=O)OC)C(=C[C@H](C3CCCC3)O[C@@H]2C)N(Cc2ccc(Cl)cc2Cl)C1=O	–	–	·	–	–
O=C1c2ccccc2NC(c2ccc(-c3ccc(C(F)(F)F)cc3)o2)N1O (stereo unspecified)	–	–	–	–	–
c1ccc(SCc2cc(-c3ccccc3)no2)cc1	–	–	–	–	–
Cc1ccc(S(=O)(=O)NC2c3cccc4cccc(c34)C2Sc2nncn2C)cc1 (stereo unspecified)	–	–	–	–	–
Cc1cc2nc(-c3cccc(Cl)c3)c(Cc3ccsc3)n2c(C)c1Br	–	–	·	–	–
CCOC(=O)c1ccc(S(=O)(=O)NNS(=O)(=O)c2ccc(C)cc2)cc1	–	–	–	–	–
CN1CCCCC(NC(=O)c2cccc([N+](=O)[O-])c2)C1=O (stereo unspecified)	–	–	·	–	–
SMILES	ssDAF-12 act	DAX1 inh-1	DAX1 inh-2	hgDAF-12 ag	hcDAF-12 act
CCCS(=O)(=O)NC(=O)C1(C)CCCN(C(=O)c2cccc(Cl)c2)C1 (stereo unspecified)	–	–	·	–	–
O=[N+]([O-])c1cc(-c2ccc(C(=S)N3CCOCC3)o2)ccc1Cl	–	–	–	–	–
COc1cc(C(=O)N/C(=C\c2cn(C)c3ccccc23)C(=O)NCCCO)cc(OC)c1OC	–	–	4.7	–	–
CC(=O)c1ccc(NS(=O)(=O)c2ccc(N/C=C/C(=O)c3ccc(F)cc3)cc2)cc1	–	–	–	–	–
CCOc1cc(/C=N/NC(=O)c2cccnc2)ccc1OCC(=O)N(C)C	–	–	–	–	–
CCOC(=O)c1ccc(N/C=C/C(=O)c2ccccc2)cc1	–	–	–	12	–
Nc1ncccc1OCc1ccc(Br)cc1	–	–	–	11.0	–
COc1ccc(/C=N/NC(=O)CSCC(=O)Nc2ccccc2)cc1	–	–	5.0	–	–
O=CNc1ccc2c(c1)Cc1cc([N+](=O)[O-])ccc1-2	–	–	–	–	–
Cc1cc2nc(-c3ccc(F)cc3)c(Cc3ccccc3)n2c(C)c1Br	–	–	·	–	–
CCCCNC(=O)NS(=O)(=O)c1ccc(NC(=O)CSc2nnc(-c3ccc(Cl)cc3)n2N)cc1	–	–	·	–	–
CCOC(=O)Nc1ccc2c(c1)[C@]1(CC(=O)N(CC(C)C)C1c1ccccc1)C(=O)N2C (stereo partly specified)	–	–	·	–	–

Screens (PubChem BioAssay)
